Whole data set: some 8,300 sequences, median “log2 fold change of degron read counts, EGFP-low vs EGFP+ sorted cells (limma voom), compound-induced degradation” near -1.1, cut for the highest 2% near 3.2. Only a selection was taken, and the highest values are over-represented in it overall.
T1: CRBN, Q96SW2
T1 chain: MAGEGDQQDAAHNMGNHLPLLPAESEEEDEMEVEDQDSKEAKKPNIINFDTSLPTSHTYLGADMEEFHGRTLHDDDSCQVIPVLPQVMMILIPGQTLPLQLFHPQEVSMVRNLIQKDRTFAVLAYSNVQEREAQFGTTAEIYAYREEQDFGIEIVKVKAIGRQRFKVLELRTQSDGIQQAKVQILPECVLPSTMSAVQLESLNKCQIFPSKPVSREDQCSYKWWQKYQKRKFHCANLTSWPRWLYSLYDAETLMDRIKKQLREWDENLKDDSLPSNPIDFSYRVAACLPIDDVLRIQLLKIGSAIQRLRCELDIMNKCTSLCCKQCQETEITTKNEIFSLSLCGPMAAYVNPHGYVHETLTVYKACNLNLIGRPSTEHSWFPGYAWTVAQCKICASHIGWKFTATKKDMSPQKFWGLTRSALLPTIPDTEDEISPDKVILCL


Target: T1, CRBN, Q96SW2
Test: log2 fold change of degron read counts, EGFP-low vs EGFP+ sorted cells (limma voom), compound-induced degradation; higher = more compound-induced degradation of the degron-EGFP fusion; degrons are variants of IKZF1/3 zinc finger 2; compound dose not given here
Conditions: Jurkat, 18 h
[1] = compound: compound 19 (5-tert-butyl-thalidomide)
[2] = compound: compound 22 (5-morpholino-thalidomide)
[3] = compound: compound 33 (diphenyl IMiD analogue)
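Also: pooled lentiviral library of zinc finger degron-EGFP fusions in mCherry-positive Jurkat cells, FACS-sorted after compound exposure, with degron abundance counted by next-generation sequencing.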

Sequence	log2 fold change of degron read counts [1]	log2 fold change of degron read counts [2]	log2 fold change of degron read counts [3]	log2 fold change of degron read counts (compound: thalidomide)
FSCPICGRCFTQKGNLLRHIKL [46F_47S_49P_50I_52G_53R_54C_55F_67L_, Q9UKT9]	-0.773	-1.2	0.835	-0.39
FYCDQCGAFFTQKGNLLRHIKL [46F_47Y_49D_50Q_52G_53A_54F_55F_67L_, Q9UKT9]	-0.965	-1.17	-1.35	-2.48
FLCEICGRIFTQKGNLLRHIKL [46F_47L_49E_50I_52G_53R_54I_55F_67L_, Q9UKT9]	-1.35	-1.7	-0.45	-0.0614
FRCNQCGAVFTQKGNLLRHIKL [46F_47R_49N_50Q_52G_53A_54V_55F_67L_, Q9UKT9]	-2.12	-2.1	-1.19	-1.75
FLCEICGRNFTQKGNLLRHIKL [46F_47L_49E_50I_52G_53R_54N_55F_67L_, Q9UKT9]	-2.29	-2.99	-1.84	-0.409
FVCNVCGAHFTQKGNLLRHIKL [46F_47V_49N_50V_52G_53A_54H_55F_67L_, Q9UKT9]	-1.72	-0.867	0.0144	-0.327
FACPQCGAKFTQKGNLLRHIKL [46F_47A_49P_50Q_52G_53A_54K_55F_67L_, Q9UKT9]	1.62	-1.34	-2.13	-1.03
FECPICGHAFTQKGNLLRHIKL [46F_47E_49P_50I_52G_53H_54A_55F_67L_, Q9UKT9]	-2.37	-2.63	-1.62	-1.53
FSCNICGAGFTQKGNLLRHIKL [46F_47S_49N_50I_52G_53A_54G_55F_67L_, Q9UKT9]	1.15	0.769	0.918	0.088
FGCEICGATFTQKGNLLRHIKL [46F_47G_49E_50I_52G_53A_54T_55F_67L_, Q9UKT9]	3.22	2.59	1.76	1.11
FWCEICGATFTQKGNLLRHIKL [46F_47W_49E_50I_52G_53A_54T_55F_67L_, Q9UKT9]	3.05	3.73	1.97	0.793
FVCEICGATFTQKGNLLRHIKL [46F_47V_49E_50I_52G_53A_54T_55F_67L_, Q9UKT9]	0.63	1.64	1.82	2.54
FFCEICGHIFTQKGNLLRHIKL [46F_47F_49E_50I_52G_53H_54I_55F_67L_, Q9UKT9]	-0.448	-0.503	-0.957	-1.04
LRCEICGFSCTQKGNLLRHIKL [46L_47R_49E_50I_52G_53F_54S_55C_67L_, Q9UKT9]	2.23	1.56	2.62	2.99
LACEICGFSCTQKGNLLRHIKL [46L_47A_49E_50I_52G_53F_54S_55C_67L_, Q9UKT9]	3.41	2.96	0.73	1.55
LDCEICGFSCTQKGNLLRHIKL [46L_47D_49E_50I_52G_53F_54S_55C_67L_, Q9UKT9]	0.356	-1.04	-1.04	-0.00753
LGCEICGFSCTQKGNLLRHIKL [46L_47G_49E_50I_52G_53F_54S_55C_67L_, Q9UKT9]	1.24	0.532	-0.284	-0.251
LSCEICGFSCTQKGNLLRHIKL [46L_47S_49E_50I_52G_53F_54S_55C_67L_, Q9UKT9]	2.75	2.53	1.7	1.8
LWCEICGFSCTQKGNLLRHIKL [46L_47W_49E_50I_52G_53F_54S_55C_67L_, Q9UKT9]	3.66	3.79	3.08	1.89
LECEICGFSCTQKGNLLRHIKL [46L_47E_49E_50I_52G_53F_54S_55C_67L_, Q9UKT9]	0.457	-1.92	1.25	2.46
LVCEICGFSCTQKGNLLRHIKL [46L_47V_49E_50I_52G_53F_54S_55C_67L_, Q9UKT9]	2.39	3.11	2.52	3.33
LLCEICGFSCTQKGNLLRHIKL [46L_47L_49E_50I_52G_53F_54S_55C_67L_, Q9UKT9]	1.68	-0.0296	1.49	2.43
LNCEICGFSCTQKGNLLRHIKL [46L_47N_49E_50I_52G_53F_54S_55C_67L_, Q9UKT9]	1.58	-0.0234	-0.0305	0.742
LHCEICGFSCTQKGNLLRHIKL [46L_47H_49E_50I_52G_53F_54S_55C_67L_, Q9UKT9]	3.19	3.16	2.27	2.44
LQCEICGFSCTQKGNLLRHIKL [46L_47Q_49E_50I_52G_53F_54S_55C_67L_, Q9UKT9]	2.41	1.96	1.77	3.58
FLCDICGACFTQKGNLLRHIKL [46F_47L_49D_50I_52G_53A_54C_55F_67L_, Q9UKT9]	-0.48	-1.68	0.21	-0.568
FTCNQCGRMFTQKGNLLRHIKL [46F_47T_49N_50Q_52G_53R_54M_55F_67L_, Q9UKT9]	-2.42	-2.23	-3.36	-2.15
FKCPVCGANFTQKGNLLRHIKL [46F_47K_49P_50V_52G_53A_54N_55F_67L_, Q9UKT9]	-1.23	-1.7	-1.75	-0.842

From the supplement of paper PMC12645437, “Orthogonal IMiD-Degron Pairs Induce Selective Protein Degradation in Cells” (ACS Chemical Biology, 2025)
